HCMV inh – blocks human cytomegalovirus replication | HFF cells, HCMV-luciferase reporter, 72 h; active compounds read low | activity change, negative = inhibition, % at 57.5 µM | 4.5% of 410,000 active | AID 1259415; in the data active = activity change below about -60%; inconclusive = no clear call, values can overlap the other calls; inactive = above about -39%
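Compounds were evaluated in HFFs infected with an HCMV luciferase reporter virus (MOI 1 PFU/cell). Luciferase in lysates collected 72 h post infection served as the replication measure.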
Pf growth 96h – inhibits malaria parasite growth, 96 h; P. falciparum luciferase reporter growth, 96 h; Potency, µM (top dose mostly 28.7 µM), usual class: inhibitors; 6.9% of 320,000 active; AID 504834
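Cell-based qHTS: luciferase-tagged P. falciparum in erythrocytes (2% hematocrit, 0.05% parasitemia final) incubated with compounds for 96 hours, 37 C, 5% CO2; luciferase detection reagent then added and luminescence measured.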
Pf growth 48h – P. falciparum growth inhibition at 48 hours (one generation). P. falciparum luciferase growth in erythrocytes, 48 h. Potency, µM (top dose mostly 28.7 µM), usual class: inhibitors. 5.9% of 310,000 active. AID 504832
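Erythrocytes infected with P. falciparum carrying an integrated firefly luciferase reporter (2% hematocrit, 0.1% parasitemia final) were exposed to compounds in RPMI 1640 with 0.5% Albumax at 37 C, 5% CO2. Growth inhibition was scored as reduced luminescence.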
HCV inhibitor – inhibitors of hepatitis C virus infection. 3.4% of 340,000 active. Potency, µM (doses to about 41.8 µM), hits mostly inhibitors. AID 651820. Huh7.5.1 HCVcc-Cre infection, luciferase reporter, 44 h
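After 44 h co-culture of compound, cells and HCVcc-Cre (~0.5 moi), substrate is added for 15 min at room temperature and luciferase measured over 15 sec. Cells were seeded at 1,000/well and pre-cultured 4 h.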
LASV entry inh – inhibitors of Lassa virus binding or cell entry. AID 540256. 1.2% of 300,000 active. Lassa virus pseudotype entry inhibition, cell reporter. Potency, µM (top dose mostly 37.9 µM), most hits filed as inhibitors; calls by dose curve; tested in HEK293 cells; note: nearly all actives have a fitted effect of over 50% in size
MARV entry inh – blocks Marburg virus binding to or entry into cells; Potency, µM (doses to about 37.8 µM), hits mostly inhibitors; Marburg virus pseudotyped entry inhibition, cell reporter; AID 540276; 1.8% of 300,000 active; calls by dose curve; tested in HEK293 cells
Each line names hits and unclear results; the compound was inactive in the other large screens. The list is not random: actives were taken first. Their share in the collection is about 14%. Unless noted, calls come from the whole dose curve; as a rule, active = well fitted inhibition curve with a large enough effect; inconclusive = small, poorly fitted or top-dose-only effect, or another doubt; inactive = no such curve, though single readings can be large or run the other way.

CCCCNC(=O)c1cccc(-n2cnc3cccnc32)c1C	none (no result: Pf growth 96h, Pf growth 48h, HCV inhibitor, MARV entry inh)
Cc1ccccc1-c1cc2nc(Nc3ccc(F)cc3)n(C)c(=O)c2s1	none (no result: Pf growth 96h, Pf growth 48h, HCV inhibitor, LASV entry inh, MARV entry inh)
Cc1ccc(NC(=O)CSC2=C(C#N)C(c3ccc4c(c3)OCO4)CC(=O)N2)cc1C (stereo unspecified)	HCMV inh inconclusive, Pf growth 96h inconclusive, Pf growth 48h inconclusive, HCV inhibitor inconclusive
S=C(NCCNCc1ccccc1)NC1CCCCC1	Pf growth 96h 4.65µM, Pf growth 48h inconclusive (no result: HCMV inh, HCV inhibitor, LASV entry inh, MARV entry inh)
COc1ccc(OC)c(C(=O)CCCC(=O)c2cc(OC)ccc2OC)c1	HCMV inh -61, Pf growth 96h inconclusive, Pf growth 48h inconclusive, HCV inhibitor inconclusive (no result: LASV entry inh, MARV entry inh)
CCN1CCCC(C2NC3CCCCC3S2)C1 (stereo unspecified)	none (no result: HCMV inh, Pf growth 96h, Pf growth 48h, HCV inhibitor, LASV entry inh)
Cc1ccc(Nc2nc(N3CCOCC3)c3ccccc3n2)cc1	Pf growth 96h 10.4µM, HCV inhibitor inconclusive, LASV entry inh inconclusive, MARV entry inh inconclusive (no result: Pf growth 48h)
COCCCNC(=O)c1c(N)n(-c2ccc3c(c2)OCO3)c2nc3ccccc3nc12	Pf growth 48h 6.57µM, HCV inhibitor inconclusive
CCOc1ccc2oc(=O)cc(CN3CCN(Cc4ccc(F)cc4)CC3)c2c1	MARV entry inh inconclusive (no result: Pf growth 96h, Pf growth 48h, HCV inhibitor)
C=CCN1C(=O)c2ccccc2Sc2ccc(C(=O)NCCC)cc21	none (no result: LASV entry inh, MARV entry inh)
CCCN(C(=O)CCOc1ccc(C(C)(C)C)cc1)c1c(N)n(Cc2ccccc2)c(=O)[nH]c1=O	Pf growth 96h inconclusive, Pf growth 48h 2.6µM
COc1ccc(N(C(=O)c2snc(C(N)=O)c2N)C(C(=O)NCc2ccc(F)cc2)c2ccc(C)o2)c(OC)c1 (stereo unspecified)	HCMV inh inconclusive, Pf growth 48h inconclusive, HCV inhibitor inconclusive, LASV entry inh 8.91µM, MARV entry inh 12.6µM
COCc1c(C(=O)NCCOc2ccc(Cl)cc2)oc2ccccc12	Pf growth 96h inconclusive, Pf growth 48h inconclusive, HCV inhibitor inconclusive (no result: LASV entry inh, MARV entry inh)
COCCNC(=O)CSc1nc2cc3c(cc2c(=O)n1CCCCCC(=O)NCCc1ccc(OC)c(OC)c1)OCO3	none (no result: Pf growth 96h, Pf growth 48h, HCV inhibitor, MARV entry inh)
CN(Cc1cccs1)[C@@H]1CC[C@@]23CCCN2C(=O)CCC[C@H]3[C@H]1Cc1ccccc1	none (no result: Pf growth 96h, Pf growth 48h, HCV inhibitor, LASV entry inh, MARV entry inh)
COc1ccc(Nc2ncc(C(=O)N3CCN(Cc4ccccc4)CC3)c3ccccc23)cc1	Pf growth 96h inconclusive, Pf growth 48h inconclusive, HCV inhibitor 10µM, LASV entry inh inconclusive, MARV entry inh inconclusive
Cc1oc(-c2cccs2)nc1CS(=O)CC(=O)NCCCN1CC(C)CC(C)C1 (stereo unspecified)	Pf growth 96h 12µM (no result: Pf growth 48h, LASV entry inh)
CCCn1nc2ccccc2c1P(=N)(N1CCOCC1)N1CCOCC1	Pf growth 96h 12µM
COc1cccc(CNC(=O)Cn2c(=O)oc3cc(S(=O)(=O)N4CCC(C)CC4)ccc32)c1	none (no result: Pf growth 96h, Pf growth 48h, HCV inhibitor)
Cc1cccc(N2CCN(CCCNC(=O)c3ccc(NC(=O)C4=CSCCO4)cc3)CC2C)c1 (stereo unspecified)	Pf growth 48h inconclusive, HCV inhibitor 11µM, LASV entry inh inconclusive, MARV entry inh inconclusive
Cc1cccc(N2CCN(C(c3ccccc3)c3nnnn3C(C)(C)C)CC2)c1C (stereo unspecified)	Pf growth 96h inconclusive, LASV entry inh 3.26µM, MARV entry inh inconclusive
COc1ccccc1CNC(=O)C(CCSC)NS(=O)(=O)c1ccc2c(c1)oc(=O)n2C (stereo unspecified)	Pf growth 96h 2.1µM
Cc1ccc(NS(=O)(=O)c2ccc(OCC(=O)NCC3CCCO3)cc2)cc1 (stereo unspecified)	Pf growth 96h 9.3µM
CN(Cc1ccccc1)C(=O)c1ccc(NC(=O)Cc2cccc(NC(=O)C3CCCN(C(=O)C4CCC4)C3)c2)cc1 (stereo unspecified)	Pf growth 96h inconclusive, Pf growth 48h 9.28µM (no result: LASV entry inh, MARV entry inh)
COc1ccc(OC)c(S(=O)(=O)N2CCC(c3nc4ccccc4[nH]3)CC2)c1	Pf growth 96h 10.4µM, Pf growth 48h inconclusive
COc1cccc(C2c3c(C)nn(-c4ccc([N+](=O)[O-])cc4)c3N=C3C(=O)Nc4ccccc4N32)c1 (stereo unspecified)	Pf growth 96h inconclusive, Pf growth 48h inconclusive, HCV inhibitor inconclusive, LASV entry inh inconclusive
COc1ccc(S(=O)(=O)N2CCC(c3nc4ccccc4[nH]3)CC2)cc1	none
COc1cccc(N(CC(=O)NC(C)c2ccccc2)S(C)(=O)=O)c1 (stereo unspecified)	none
O=C1NC(c2ccc3c(c2)OCO3)Oc2ccccc21 (stereo unspecified)	Pf growth 96h 5.2µM (no result: HCV inhibitor)
Oc1cccc(C2c3[nH]c4ccccc4c3CCN2Cc2ccc3c(c2)CCO3)c1 (stereo unspecified)	Pf growth 48h inconclusive, LASV entry inh inconclusive, MARV entry inh 3.16µM
O=S(=O)(c1ccc(NC(=S)NCCC(c2ccccc2)c2ccccc2)cc1)N1CCOCC1	HCMV inh -99, Pf growth 96h 8.3µM, Pf growth 48h inconclusive, HCV inhibitor inconclusive, LASV entry inh 3.5µM, MARV entry inh 10µM
O=C(CSc1nc2ccc(NC(=O)CSc3nnnn3Cc3ccccc3)cc2s1)Nc1ccccc1	Pf growth 96h inconclusive, Pf growth 48h 13µM, MARV entry inh inconclusive
CC(C)c1nc2sc3c(NCc4ccccc4)ncnc3c2c2c1COC(C)(C)C2	Pf growth 96h 9.3µM (no result: Pf growth 48h)
Cn1c(N)c(C(=O)CSc2nnc(Cc3cccs3)n2C2CC2)c(=O)n(C)c1=O	Pf growth 96h 3.29µM, Pf growth 48h 5.22µM
C[n+]1cccc(NC(=O)c2ccccc2)c1	none (no result: Pf growth 96h, Pf growth 48h, HCV inhibitor, LASV entry inh, MARV entry inh)
CCOc1ccc(C(C)=O)cc1CSC(=N)N	MARV entry inh inconclusive
Cc1ccc(NC(=O)CCN2C(=O)c3ccccc3Sc3ncccc32)cc1	HCMV inh inconclusive, Pf growth 96h inconclusive, LASV entry inh inconclusive
Cc1ccccc1OCc1nnc(SCC(=O)NCc2ccccc2)n1C	none (no result: Pf growth 96h)
CCOC(=O)CSC1=C(C#N)C(c2ccc(C)o2)CC(=O)N1 (stereo unspecified)	HCMV inh -84, HCV inhibitor inconclusive (no result: LASV entry inh, MARV entry inh)
O=C1CCC(C(=O)Nc2ccc(Cl)cc2)N1 (stereo unspecified)	Pf growth 96h 5.2µM
Cc1ccccc1-n1c(O)c(C=Nc2ccc(N(C)C)cc2)c(=O)[nH]c1=O	Pf growth 96h 1.9µM, Pf growth 48h 2.6µM
COc1ccc2c(c1)c(C(=O)CNc1nc(C)cs1)c(C)n2C	Pf growth 96h 2.9µM, Pf growth 48h inconclusive, HCV inhibitor inconclusive
Cc1nn(-c2ccc(Cl)cc2)c(=O)c2ccccc12	LASV entry inh inconclusive
O=C(NCCc1nc2ccccc2n1Cc1ccccc1F)c1ccc(F)cc1	HCMV inh inconclusive (no result: Pf growth 96h, Pf growth 48h, HCV inhibitor)
